# Measurements from the supplement of paper PMC3334620.
# The full ranking holds about 33,000 sequences; the median of “E-score (-0.5 to 0.5)” is about -0.016, and the highest 2% start at about 0.3. This is one part of a sample in which the highest values are shown more often than they occur.
# Biological target: T1, Yer184c (UniProt P39961)
# T1 sequence: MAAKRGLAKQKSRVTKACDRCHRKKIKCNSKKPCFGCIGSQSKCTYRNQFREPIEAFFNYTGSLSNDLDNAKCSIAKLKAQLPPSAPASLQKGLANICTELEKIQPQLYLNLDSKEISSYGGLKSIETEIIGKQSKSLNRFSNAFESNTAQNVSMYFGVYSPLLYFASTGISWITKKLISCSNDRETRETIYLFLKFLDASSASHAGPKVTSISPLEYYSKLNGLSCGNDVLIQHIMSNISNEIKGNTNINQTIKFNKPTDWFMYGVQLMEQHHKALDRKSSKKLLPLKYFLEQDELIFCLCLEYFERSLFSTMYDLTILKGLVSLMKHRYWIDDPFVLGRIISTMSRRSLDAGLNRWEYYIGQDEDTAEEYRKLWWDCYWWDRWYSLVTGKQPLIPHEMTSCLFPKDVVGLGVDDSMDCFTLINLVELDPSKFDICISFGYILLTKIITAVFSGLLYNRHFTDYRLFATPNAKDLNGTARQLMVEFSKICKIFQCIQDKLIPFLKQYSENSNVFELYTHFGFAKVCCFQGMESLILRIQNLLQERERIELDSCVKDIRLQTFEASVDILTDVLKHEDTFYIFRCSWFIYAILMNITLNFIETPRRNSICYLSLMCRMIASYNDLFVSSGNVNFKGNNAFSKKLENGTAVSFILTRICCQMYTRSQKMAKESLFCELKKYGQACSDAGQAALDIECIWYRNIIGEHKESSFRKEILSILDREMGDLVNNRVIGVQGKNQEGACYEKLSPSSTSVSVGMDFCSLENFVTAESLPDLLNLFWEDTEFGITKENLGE
# Assay: PBM E-score (8-mer binding enrichment) (E-score (-0.5 to 0.5)); higher = stronger / more preferred TF binding
# Conditions: protein concentration: 100 nM; construct: GST-full length
# Experimental: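 Universal 'all 10-mer' protein binding microarrays (Agilent AMADID 015681) probed with GST-tagged S. cerevisiae TFs (full-length or DBD) made by in vitro transcription/translation (PURExpress), about 100-200 nM. Bound TF was detected with fluorescent anti-GST. Each ungapped 8-mer (which stands for itself and its reverse complement) is scored by the PBM enrichment score (E-score), a modified Wilcoxon-Mann-Whitney statistic from -0.5 to +0.5, computed with the Universal PBM Analysis Suite. Scale: above 0.35 generally sequence-specific binding.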
row,Sequence,PBM E-score
1,TCCGTAGA,0.204
2,ATATTTAA,0.306
3,ACGGATTC,0.197
4,CGGCTCAG,0.337
5,ATTTCCCC,-0.166
6,CTGTGGGC,-0.192
7,ACTTAACA,-0.00053
8,GTGCACAC,-0.194
9,ATGGAGAC,-0.176
10,TCCGCGAA,0.234
11,ATTCGCCA,0.0246
12,CCGGTTTC,0.244
13,GATTGGGA,-0.133
14,CGGCCGGA,0.402
15,GTTTAATA,0.155
16,CGACCGAA,0.273
17,GCGGGAAA,0.223
18,AGCCGTAT,0.214
19,CGTGCGCC,0.0367
20,ATTGTCCC,-0.0916
21,CAAGCCGA,0.324
22,GAAGTAGC,-0.00548
23,CCAAGGTC,-0.16
24,GCCGTAGA,0.322
25,CAAATGAG,-0.104

row,Sequence,PBM E-score
1,GCTAGGAA,0.0829
2,GGGCTAGA,-0.183
3,GGCCGACC,0.028
4,CGTCCGGA,0.323
5,CAGGATGC,-0.0823
6,GCGCCGAA,0.343
7,ACACTCGC,0.0547
8,TACCGGTA,0.23
9,TTACGCAA,0.0884
10,GGGAAAAA,0.123
11,CCGGAAAC,0.396
12,TGAGCACA,0.0117
13,CCGTGCCG,0.312
14,ACTAACTC,-0.00452
15,ATTTGCCA,-0.0738
16,ACGGCACC,-0.0473
17,GCGGATCA,0.105
18,CGCGGAAA,0.325
19,AGTGCCGA,0.333
20,AATTCCAT,0.0965
21,GTCCGGAA,0.429
22,CTCGGATA,0.305
23,CGAGGTTC,0.116
24,GACCATAA,0.0623
25,CGATGCGA,-0.0338

row,Sequence,PBM E-score
1,GCGGGATA,0.0399
2,AAACGATC,0.161
3,ACTGGGTC,-0.271
4,CGACTAAG,-0.0168
5,AATGGCCA,-0.256
6,CCCTCCGG,0.1
7,CATTTCGC,0.0218
8,AATCCGAA,0.0989
9,GCTCCGCA,0.0792
10,CATCCGAA,0.338
11,AACCGGGC,0.187
12,CGGCCGCA,0.277
13,CTCGGAGA,0.252
14,GTAATTAA,0.143
15,CGATACAC,-0.00964
16,ACCTCACT,-0.0518
17,AGACTAAG,-0.0179
18,CGGAACAA,0.39
19,GCCGCGGA,0.386
20,AATATTAA,0.311
21,CTATGATA,0.162
22,CCATCCGG,0.143
23,CATGCCCG,0.0955
24,GATCCAAA,0.196
25,CCTCCTTA,-0.179

row,Sequence,PBM E-score
1,ATTATCCG,0.36
2,AAGGTGAA,-0.0939
3,AGAGGTTA,-0.0189
4,GACGCTTA,-0.148
5,AATGCCGA,0.378
6,CCTCCGAA,0.0955
7,AAATATGT,0.304
8,AGTGGCCC,-0.153
9,AAGCTAAT,0.162
10,AACATTCG,0.00818
11,AAATTTAT,0.286
12,CCGGTAAC,0.259
13,GTTCGCGA,0.311
14,CTCGGCAG,0.31
15,CGGAATGC,0.249
16,CCGGGTAC,0.117
17,AAATCGGA,0.308
18,AATTTCCC,0.0065
19,AGTGCCAG,-0.28
20,TGCCGAAA,0.371
21,CTATAACA,-0.0394
22,GCATCCGA,0.176
23,AGCCCTCC,-0.201
24,CAACCGGA,0.373
25,TATTCCAA,0.115

row,Sequence,PBM E-score
1,AGGCGAGG,-0.204
2,CGATGGTA,-0.146
3,ACTCTGCG,0.013
4,ACCGCGGT,0.195
5,GATCTAGC,-0.195
6,CCTCGGAG,0.277
7,TTCGGAAA,0.402
8,ATATATAC,0.317
9,AGACGGAT,0.195
10,TAGCTCCA,-0.0638
11,CACGGCCA,0.131
12,CTTCGGGC,-0.0555
13,CGGAACAC,0.356
14,GGCCATAA,-0.102
15,CAAGCGTC,-0.0502
16,GGGCCGAC,0.132
17,GGTCGAAA,-0.168
18,CGCGGCGC,0.259
19,AGTTACCA,0.0704
20,CAAGAGGA,-0.0179
21,TGGAACAA,0.195
22,CTAACGGA,0.284
23,AAACTAGC,-0.093
24,TAAGCCGA,0.369
25,AGCTCCGC,0.127

row,Sequence,PBM E-score
1,GACAAAAA,0.333
2,GTCTCGCA,-0.0807
3,ATGACCTG,-0.0827
4,TGGCTCAA,-0.0833
5,ATACGACC,-0.182
6,GACTTCCC,-0.0878
7,CATTCCGC,-0.0761
8,AACGGATT,0.343
9,GGAGTAAA,0.134
10,CCATCTTC,0.173
11,ACGGATGC,0.203
12,ACTCGATA,0.0187
13,ATAGCCGA,0.299
14,TCTCCCAA,0.0611
15,AATAATAA,0.285
16,AATATCCC,-0.0444
17,TAGTCTAA,-0.101
18,ACGGACGA,0.237
19,ACATCCTG,0.0484
20,CCAGCTAA,-0.204
21,GTAAAGAC,0.0705
22,GTCGGACA,0.193
23,GGCCGGGA,0.292
24,CAGTAGAA,-0.069
25,GCATTAAA,0.149

row,Sequence,PBM E-score
1,AACGGAAG,0.179
2,ATTTTTCA,0.169
3,CCGAACGC,0.274
4,ACAAGCTG,0.0583
5,TAACCGGA,0.279
6,AACAACGG,0.175
7,AGGGAACA,0.00359
8,ACCCGGAC,0.055
9,ATGTTCCC,-0.107
10,CAAGCTGG,-0.129
11,TCCGGCCA,0.218
12,GTCGGAAA,0.318
13,GCTCAAAA,0.199
14,CCGAGCCG,0.352
15,AACCGAGT,0.0155
16,GGCATACC,-0.214
17,TGATAAAA,0.178
18,GCGCGGGA,0.0199
19,CAGGAACG,-0.0846
20,AAATGATC,-0.0261
21,GCCGAGCC,0.34
22,ACAGGCCC,-0.349
23,CGCCGAGA,0.346
24,GCGGAACC,0.268
25,ACGAATGA,0.189
